Measured values from PubChem BioAssay (NCATS).
Records with an inconclusive call do not appear. Calls of active or inactive are those of the source. Unless noted, the call rests on the fitted dose curve; in most records, active means well fitted curve in the direction sought with a large enough effect; inconclusive means small, poorly fitted or top-dose-only effect, or another doubt; inactive means no such curve, though single readings can be large; an effect the other way counts as inactive or inconclusive.

Assays:
[1] = target: Ubiquitin carboxyl-terminal hydrolase 1 (Homo sapiens) (UniProt O94782); assay: Inhibitors of USP1/UAF1: Pilot qHTS (AID 504865);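 further: rhodamine fluorescence freed from ubiquitin-rhodamine substrate followed over time; top concentration of the series differs between compounds; on the % scale 0 is the no-effect control and ±100 the full control effect; nearly all actives have a fitted effect of over 35% in size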
How it was run: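 In 50mM HEPES pH 7.8 containing 0.5mM EDTA, 1mM TCEP, 0.1 mg/ml BSA and 0.01% Tween-20, 1nM USP1/UAF1 is exposed to compound for 15 min, then Ub-Rho (150nM final) is added and fluorescence is read over time.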

[2] = target: ATP-dependent 6-phosphofructokinase (Trypanosoma brucei brucei) (UniProt O15648); assay: qHTS Assay to Find Inhibitors of T. brucei phosphofructokinase: hit validation (AID 492961);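 further: luminescence reports ADP formed as PFK phosphorylates fructose-6-phosphate with ATP; series mostly up to about 51 µM; on the % scale 0 is the no-effect control and ±100 the full control effect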
How it was run: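 Measures ADP output of PFK (1.25 nM) at 0.1 mM ATP, 0.5 mM F6P, pH 8.0 TEA buffer with 5 mM MgCl2. No-enzyme wells define full inhibition; uninhibited enzyme wells define zero.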

[3] = target: Transient receptor potential cation channel subfamily V member 1 (Homo sapiens) (UniProt Q8NER1); assay: HTS Assay for Compounds that Act as Enhancers of the Vanilloid Receptor 1 (AID 488979); further: 0% is about no effect
How it was run: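 Calcium influx kinetics via Fluo-8 (480/520 nm) in TRPV1-expressing cells, 2000/well cultured overnight at 35.5C. Compound-alone read 3 min (agonist phase), followed by EC20 capsaicin challenge for 2 min (enhancer phase).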

[4] = target: Thyrotropin receptor (Homo sapiens) (UniProt P16473); assay: qHTS Assay for Antagonists of the Thyroid Stimulating Hormone Receptor (AID 488980); further: series mostly up to about 58 µM; 0% is about no effect
How it was run: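 Readout is cAMP by HTRF competition between cellular cAMP and cAMP-d2 for a cryptate-labelled antibody. Antagonism was assessed in TSHR-transfected HEK293 cells stimulated with 4 nM TSH (EC80, final) in the presence of RO 20-1724.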

[5] = target: D(1A) dopamine receptor (Homo sapiens) (UniProt P21728); assay: HTS Assay for Allosteric Agonists of the Human D1 Dopamine Receptor: Primary Screen for Agonists (AID 488981); further: 0% is about no effect
How it was run: (§1)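 Calcium flux in an inducible, force-coupled HEK293 Trex D1 line (overnight at 30 C): agonist mode is the 180 s kinetic read after compound; potentiator mode is the following 180 s read after dopamine at EC20.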

[6] = target: D(1A) dopamine receptor (Homo sapiens) (UniProt P21728); assay: HTS Assay for Allosteric Agonists of the Human D1 Dopamine Receptor: Primary Screen for Potentiators (AID 488982); further: 0% is about no effect
How it was run: as §1

[7] = Nrf2 qHTS screen for inhibitors: Validation (AID 493153; active means well fitted inhibition curve with a large enough effect in the main read-out, with a control signal flat, not every such curve was filed as active); conditions: viability change: measured here: cytotoxicity max response
How it was run: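 Luminescence from an ARE-firefly luciferase reporter in A549 cells gives Nrf2 inhibition; an earlier CellTiter-Fluor fluorescent read flags cytotoxicity. Cells in 5% FBS OPTI-MEM received compound dilution series for 18-24 h at 37°C.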

[8] = qHTS for Inhibitors of Cell Surface uPA Generation: Validation Assay (AID 493164); further: 0% is about no effect
How it was run: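 RAW 264.7 cells (4000/well) were plated overnight, then exposed for 18 h at 37 C, 5% CO2 to compounds in a 7-point 1:5 titration (2.45 nM–38.3 uM final). Intracellular ATP was read by ATP-Lite luminescence.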

[9] = target: Galactokinase (Homo sapiens) (UniProt P51570); assay: qHTS Validation Assay for Inhibitors of Human Galactokinase (GALK) (AID 493189); further: 0% is about no effect
How it was run: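 5 nM GALK / 100 uM galactose / 35 uM ATP, 20 mM HEPES pH8.0, 5 mM MgCl2, 60 mM NaCl, 1 mM DTT, 0.01% BSA (final). RT 1 h; Kinase-Glo Plus luminescence.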

[10] = Validation screen for small molecules that induce DNA re-replication in SW480 colon adenocarcinoma cells (AID 504364); further: 0% is about no effect
How it was run: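 250 cells/well; compound pinned in; 48 hr, 37 C, 5% CO2; Hoechst added, 40 min; nuclear fluorescence imaged, 405 ex / 500-530 em; re-replication scored as increase in high-intensity nuclei.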

[11] = target: Peptidyl-prolyl cis-trans isomerase NIMA-interacting 1 (Homo sapiens) (UniProt Q13526); assay: qHTS Validation Assay to Find Inhibitors of Pin1 (AID 504536; active means well fitted inhibition curve with a large enough effect in the polarisation, with a control signal flat, not every such curve was filed as active; the % refers to the polarisation;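 further: 0% = full Pin1 enzyme wells and -100% = no-enzyme wells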)
How it was run: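 Fluorescence polarization competition: compounds (titration) displace HiFluor-488-labeled Pin1-1b peptide from Pin1 (0.3 uM final) in pH 7.5 HEPES buffer with DTT, 10 min at room temperature; %Activity normalized to no-enzyme wells, curves fitted.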

[12] = target: Phosphoglycerate kinase, glycosomal (Trypanosoma brucei brucei) (UniProt P07378); assay: qHTS Validation Assay to Find Inhibitors of Phosphoglycerate Kinase (AID 504547);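 further: control wells lack PGK and mark full inhibition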
How it was run: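 Inhibition of the enzyme is judged by a Kinase-Glo Plus luminescent signal following a one-hour incubation at room temperature. Because 1,3-BPG is unstable, it is made in situ by GAPDH at 100nM final; no-PGK wells define the baseline.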

[13] = target: phosphoglycerate mutase (Leishmania major) (UniProt Q4Q090); assay: qHTS Validation Assay to Find Inhibitors of Phosphoglycerate Mutase (AID 504548); further: series mostly up to about 58 µM; on the % scale 0 is the no-effect control and ±100 the full control effect
How it was run: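 Luminescent end-point read-out via Kinase-GloPlus after a 10-minute development. Reaction: 1.25nM Leishmania major PGAM with substrate and compound, 45 minutes at room temperature in TEA buffer (pH 7.6) with MgCl2 and Tween-20.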

[14] = target: M-phase phosphoprotein 8 (Homo sapiens) (UniProt Q99549); assay: qHTS Validation Assay for Inhibitors for MPP8 Chromodomain Interactions with Methylated Histone Tails (AID 488949);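 further: 50 nM MPP8 with 50 nM peptide preformed then compounds added for 30 min; AlphaScreen signal from MPP8 chromodomain bound to biotinylated H3K9me3 peptide; top concentration of the series differs between compounds; on the % scale 0 is the no-effect control and ±100 the full control effect; nearly all actives have a fitted effect of over 55% in size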
How it was run: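 50 nM MPP8 + 50 nM b-H3K9me3 peptide, PBS pH 7.4/0.01% Tween-20, 30 min RT; + cpd 30 min RT; + AlphaScreen donor/Ni-chelate acceptor beads 10 ug/mL final, 30 min dark; luminescence read.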

[15] = target: D(1A) dopamine receptor (Homo sapiens) (UniProt P21728); assay: HTS Assay for Allosteric Agonists of the Human D1 Dopamine Receptor: Primary Screen for Antagonists (AID 488983);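 further: calcium flux response to an EC80 dopamine challenge measured with no-wash dye; on the % scale 0 is the no-effect control and ±100 the full control effect; nearly all actives have a fitted effect of over 65% in size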
How it was run: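 Cells are induced with tetracycline and incubated overnight at 30 C, then loaded with calcium dye for 30 to 90 minutes at room temperature. Compound addition is followed by a 180 s read, then an EC80 dopamine addition and another 180 s read.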

[16] = target: ATPase family AAA domain-containing protein 5 (Homo sapiens) (UniProt Q96QE3); assay: Validation screen for small molecules that inhibit ELG1-dependent DNA repair in human embryonic kidney (HEK293T) cells expressing luciferase-tagged ELG1 (AID 493107);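 further: cells co-treated with the DNA-damaging agent 5-fluorouridine alongside compound; series mostly up to about 46 µM; on the % scale 0 is the no-effect control and ±100 the full control effect; inhibitors lower the ELG1-luciferase luminescence signal; nearly all actives have a fitted effect of over 70% in size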
How it was run: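 Luminescence from ONE-Glo, developed 30 min at room temperature, served as read-out of ELG1-luciferase levels. Beforehand, reporter HEK293T cells received 5-fluorouridine plus test compound for 16 hr at 37 °C.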

[17] = qHTS for Inhibitors of ATXN expression: Validation of Cytotoxic Assay (AID 588349); further: on the % scale 0 is the no-effect control and ±100 the full control effect
How it was run: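 Read-out: ATP-based luminescence (CellTiter Glo) reflecting viability of HEK293 cells after 72 hr incubation at 37 degrees C with a concentration series of each compound.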

[18] = qHTS for Inhibitors of ATXN expression: Validation (AID 588378); further: series mostly up to about 57 µM; on the % scale 0 is the no-effect control and ±100 the full control effect; nearly all actives have a fitted effect of over 75% in size
How it was run: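 Compounds were pinned onto attached HEK293 cells carrying an ATXN2-firefly luciferase construct and incubated 24 hrs at 37 degrees C. Each well then received a fluorescent viability reagent followed by luciferase substrate for end-point luminescence.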

[19] = target: Chromobox protein homolog 1 (Homo sapiens) (UniProt P83916); assay: qHTS Validation Assay for Inhibitors of HP1-beta Chromodomain Interactions with Methylated Histone Tails (AID 488953);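 further: loss of AlphaScreen luminescence from HP1-beta binding biotinylated H3K9me3 peptide; series mostly up to about 110 µM; on the % scale 0 is the no-effect control and ±100 the full control effect; nearly all actives have a fitted effect of over 50% in size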
How it was run: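 50 nM HP1-beta + 50 nM biotin-H3(1-18)K9me3, PBS pH 7.4, 0.01% Tween-20, 30 min RT; compound added, 30 min RT; AlphaScreen beads 10 ug/mL final, 30 min dark; luminescence read.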

[20] = target: Thyrotropin-releasing hormone receptor (Homo sapiens) (UniProt P34981); assay: qHTS for Small Molecule Agonists and Allosteric Enhancers of Human TRH Receptor: Validation Screen for Agonists (AID 493127;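 active means calcium activation more than 3 SD above the typical response in the agonist read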;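 further: intracellular calcium rise by fluo-8 fluorescence before TRH EC20 addition; 0% is about no effect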); conditions: TRH receptor agonist cell assay; at 2 µM; stronger effect = higher value
How it was run: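 Cells 2000/well, 10% FCS, 18 h 33.5C/5% CO2 → fluo-8 Ca dye, RT 30 min–1.5 h → FDSS baseline 10 × 1 s → compound added → 230 cycles (1 s/cycle) agonist mode. TRH controls.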

Sequence of Ubiquitin carboxyl-terminal hydrolase 1 (Homo sapiens) (O94782 whole entry, looked up): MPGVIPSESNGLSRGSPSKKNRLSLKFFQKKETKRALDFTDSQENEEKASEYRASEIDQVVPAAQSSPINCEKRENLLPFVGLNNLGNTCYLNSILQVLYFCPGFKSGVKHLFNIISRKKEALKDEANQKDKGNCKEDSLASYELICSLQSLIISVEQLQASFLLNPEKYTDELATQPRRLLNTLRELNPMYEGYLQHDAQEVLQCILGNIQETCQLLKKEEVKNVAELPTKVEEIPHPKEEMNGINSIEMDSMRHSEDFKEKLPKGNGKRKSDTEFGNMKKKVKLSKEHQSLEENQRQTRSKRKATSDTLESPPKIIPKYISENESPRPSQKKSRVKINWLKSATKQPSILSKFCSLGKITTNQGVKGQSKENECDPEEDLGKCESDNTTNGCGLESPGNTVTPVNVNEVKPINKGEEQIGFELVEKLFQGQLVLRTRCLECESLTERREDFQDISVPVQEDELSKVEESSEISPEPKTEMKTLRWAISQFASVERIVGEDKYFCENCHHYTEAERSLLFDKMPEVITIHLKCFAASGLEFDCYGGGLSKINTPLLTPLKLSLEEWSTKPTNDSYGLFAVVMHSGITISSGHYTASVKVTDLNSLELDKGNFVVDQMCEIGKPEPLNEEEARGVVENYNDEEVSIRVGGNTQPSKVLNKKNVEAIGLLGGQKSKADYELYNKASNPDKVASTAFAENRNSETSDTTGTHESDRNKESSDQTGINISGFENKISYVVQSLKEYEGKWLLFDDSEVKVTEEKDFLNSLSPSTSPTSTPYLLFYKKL
Sequence of D(1A) dopamine receptor (Homo sapiens) (P21728 whole entry, looked up): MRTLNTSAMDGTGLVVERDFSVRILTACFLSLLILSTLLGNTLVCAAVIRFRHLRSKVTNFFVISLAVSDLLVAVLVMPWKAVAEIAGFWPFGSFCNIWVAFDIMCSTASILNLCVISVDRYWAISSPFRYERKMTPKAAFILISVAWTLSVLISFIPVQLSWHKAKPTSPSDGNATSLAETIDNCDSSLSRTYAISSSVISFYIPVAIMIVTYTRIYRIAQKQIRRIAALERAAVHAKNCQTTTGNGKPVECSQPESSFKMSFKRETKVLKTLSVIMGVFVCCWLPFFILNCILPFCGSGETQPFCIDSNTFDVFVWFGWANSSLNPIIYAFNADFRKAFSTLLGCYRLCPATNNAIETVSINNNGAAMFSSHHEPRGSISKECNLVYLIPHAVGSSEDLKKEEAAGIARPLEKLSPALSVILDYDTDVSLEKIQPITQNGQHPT
Sequence of ATPase family AAA domain-containing protein 5 (Homo sapiens) (Q96QE3 whole entry, looked up, the tested form may be a part): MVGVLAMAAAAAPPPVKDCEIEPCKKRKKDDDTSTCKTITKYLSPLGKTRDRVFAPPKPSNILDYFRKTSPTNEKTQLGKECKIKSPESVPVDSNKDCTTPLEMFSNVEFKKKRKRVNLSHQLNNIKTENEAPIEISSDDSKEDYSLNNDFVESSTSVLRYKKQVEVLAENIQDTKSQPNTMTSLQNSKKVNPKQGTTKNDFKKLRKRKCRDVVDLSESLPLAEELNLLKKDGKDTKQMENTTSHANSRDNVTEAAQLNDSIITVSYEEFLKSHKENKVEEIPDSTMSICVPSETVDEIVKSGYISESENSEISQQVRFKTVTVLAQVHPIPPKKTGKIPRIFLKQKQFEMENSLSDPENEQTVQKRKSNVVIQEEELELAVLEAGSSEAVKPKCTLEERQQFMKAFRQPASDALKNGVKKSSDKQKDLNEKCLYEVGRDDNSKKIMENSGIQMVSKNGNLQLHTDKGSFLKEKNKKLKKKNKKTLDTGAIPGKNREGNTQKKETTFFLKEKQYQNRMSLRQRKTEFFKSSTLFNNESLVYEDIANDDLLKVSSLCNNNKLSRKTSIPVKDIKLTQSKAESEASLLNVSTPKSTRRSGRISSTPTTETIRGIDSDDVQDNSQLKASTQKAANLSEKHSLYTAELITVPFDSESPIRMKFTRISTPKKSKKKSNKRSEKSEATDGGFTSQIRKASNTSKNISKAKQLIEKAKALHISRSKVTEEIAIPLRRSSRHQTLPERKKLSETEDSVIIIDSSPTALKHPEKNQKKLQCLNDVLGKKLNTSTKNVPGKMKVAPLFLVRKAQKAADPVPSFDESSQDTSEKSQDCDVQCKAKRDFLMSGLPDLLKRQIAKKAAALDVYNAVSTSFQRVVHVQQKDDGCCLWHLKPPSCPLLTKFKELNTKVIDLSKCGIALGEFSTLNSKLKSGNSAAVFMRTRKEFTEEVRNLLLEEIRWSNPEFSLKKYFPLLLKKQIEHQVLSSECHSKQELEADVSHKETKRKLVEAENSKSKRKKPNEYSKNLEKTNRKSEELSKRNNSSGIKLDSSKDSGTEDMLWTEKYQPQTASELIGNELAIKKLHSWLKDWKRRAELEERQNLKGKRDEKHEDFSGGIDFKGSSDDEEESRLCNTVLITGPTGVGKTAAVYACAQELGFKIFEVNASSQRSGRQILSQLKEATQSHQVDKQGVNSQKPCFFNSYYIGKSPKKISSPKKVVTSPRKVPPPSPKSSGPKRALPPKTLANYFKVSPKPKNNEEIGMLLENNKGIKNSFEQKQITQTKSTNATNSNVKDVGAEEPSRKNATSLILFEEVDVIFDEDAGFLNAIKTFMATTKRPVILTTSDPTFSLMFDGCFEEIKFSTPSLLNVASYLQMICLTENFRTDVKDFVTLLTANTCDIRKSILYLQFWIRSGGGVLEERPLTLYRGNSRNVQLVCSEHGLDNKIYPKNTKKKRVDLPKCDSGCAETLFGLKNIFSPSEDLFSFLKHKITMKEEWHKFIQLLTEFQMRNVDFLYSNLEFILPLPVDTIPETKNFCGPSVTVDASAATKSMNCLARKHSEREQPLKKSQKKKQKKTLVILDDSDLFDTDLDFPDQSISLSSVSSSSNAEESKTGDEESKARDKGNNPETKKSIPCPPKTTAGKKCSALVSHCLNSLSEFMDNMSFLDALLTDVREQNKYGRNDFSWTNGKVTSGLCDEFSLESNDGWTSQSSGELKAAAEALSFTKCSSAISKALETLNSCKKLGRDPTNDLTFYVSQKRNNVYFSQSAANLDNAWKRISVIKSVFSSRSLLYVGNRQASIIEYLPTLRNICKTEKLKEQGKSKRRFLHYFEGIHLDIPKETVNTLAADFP
Sequence of ATP-dependent 6-phosphofructokinase (Trypanosoma brucei brucei) (O15648 whole entry, looked up): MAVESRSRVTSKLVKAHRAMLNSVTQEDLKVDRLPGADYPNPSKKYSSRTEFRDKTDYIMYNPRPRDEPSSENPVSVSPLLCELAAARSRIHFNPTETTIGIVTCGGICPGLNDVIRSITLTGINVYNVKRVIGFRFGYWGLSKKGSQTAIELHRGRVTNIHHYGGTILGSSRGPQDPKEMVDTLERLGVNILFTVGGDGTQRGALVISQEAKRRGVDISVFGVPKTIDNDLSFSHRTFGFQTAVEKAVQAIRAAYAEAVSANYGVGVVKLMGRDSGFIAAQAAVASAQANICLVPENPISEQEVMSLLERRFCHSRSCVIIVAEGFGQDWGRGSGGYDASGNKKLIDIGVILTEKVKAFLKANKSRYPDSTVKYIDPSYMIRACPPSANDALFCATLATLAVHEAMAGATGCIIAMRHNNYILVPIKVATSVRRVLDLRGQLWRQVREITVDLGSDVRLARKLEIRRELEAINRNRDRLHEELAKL
Sequence of Peptidyl-prolyl cis-trans isomerase NIMA-interacting 1 (Homo sapiens) (Q13526 whole entry, looked up): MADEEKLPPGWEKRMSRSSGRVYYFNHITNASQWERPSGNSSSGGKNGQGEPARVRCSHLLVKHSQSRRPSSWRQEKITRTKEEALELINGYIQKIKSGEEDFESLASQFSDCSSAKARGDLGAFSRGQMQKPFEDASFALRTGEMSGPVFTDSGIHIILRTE
Sequence of phosphoglycerate mutase (Leishmania major) (Q4Q090 1-553): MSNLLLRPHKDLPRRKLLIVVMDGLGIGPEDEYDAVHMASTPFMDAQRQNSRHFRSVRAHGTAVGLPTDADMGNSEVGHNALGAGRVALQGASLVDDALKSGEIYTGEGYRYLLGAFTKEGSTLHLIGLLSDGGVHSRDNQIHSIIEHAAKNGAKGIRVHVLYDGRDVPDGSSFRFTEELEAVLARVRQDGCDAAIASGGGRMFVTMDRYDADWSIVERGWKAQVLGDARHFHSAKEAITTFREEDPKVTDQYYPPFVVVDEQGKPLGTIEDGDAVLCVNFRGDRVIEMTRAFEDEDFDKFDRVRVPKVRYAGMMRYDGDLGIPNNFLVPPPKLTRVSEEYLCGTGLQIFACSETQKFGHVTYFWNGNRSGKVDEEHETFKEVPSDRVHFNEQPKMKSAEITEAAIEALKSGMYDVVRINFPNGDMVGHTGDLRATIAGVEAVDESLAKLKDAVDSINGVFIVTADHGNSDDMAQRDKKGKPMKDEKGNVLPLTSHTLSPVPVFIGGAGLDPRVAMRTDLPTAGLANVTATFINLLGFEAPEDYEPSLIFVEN
Sequence of Phosphoglycerate kinase, glycosomal (Trypanosoma brucei brucei) (P07378 whole entry, looked up): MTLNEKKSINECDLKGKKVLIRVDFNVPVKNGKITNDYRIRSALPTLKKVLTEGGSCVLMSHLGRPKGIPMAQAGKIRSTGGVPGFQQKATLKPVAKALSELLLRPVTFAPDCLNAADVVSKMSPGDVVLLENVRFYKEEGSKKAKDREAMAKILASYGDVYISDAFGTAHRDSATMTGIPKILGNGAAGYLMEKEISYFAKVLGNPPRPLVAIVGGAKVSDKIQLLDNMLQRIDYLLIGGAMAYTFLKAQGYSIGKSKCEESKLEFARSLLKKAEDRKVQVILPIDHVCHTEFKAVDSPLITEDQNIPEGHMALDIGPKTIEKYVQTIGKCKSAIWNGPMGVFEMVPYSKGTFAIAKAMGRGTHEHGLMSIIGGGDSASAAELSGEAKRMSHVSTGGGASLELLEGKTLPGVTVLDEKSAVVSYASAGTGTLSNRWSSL
Sequence of Chromobox protein homolog 1 (Homo sapiens) (P83916 whole entry, looked up): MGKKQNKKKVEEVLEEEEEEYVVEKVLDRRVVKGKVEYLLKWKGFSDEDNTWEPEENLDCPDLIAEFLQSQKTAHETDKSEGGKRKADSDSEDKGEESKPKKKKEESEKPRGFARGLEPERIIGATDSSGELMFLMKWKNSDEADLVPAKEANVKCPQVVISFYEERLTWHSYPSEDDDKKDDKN

O=c1cc(-c2ccccc2)oc2cc(O)cc(O)c12
inactive: Potency [1]

Nc1ncnc2c1ncn2[C@@H]1O[C@@H](CO)[C@H](O)[C@H]1O
inactive: Potency [1]

COc1ccc2c3c1OC1C[C@@H](O)C=C[C@@]31CCN(C)C2 (some centres not stated)
inactive: Potency [1]

COCCCCC(=NOCCN)c1ccc(C(F)(F)F)cc1
inactive: Potency [1]

O=c1[nH]cnc2c1ncn2[C@H]1CC[C@@H](CO)O1
inactive: outcome [2] | Potency [1]

COc1ccc(C2Sc3ccccc3N(CCN(C)C)C(=O)C2OC(C)=O)cc1 (configuration not stated)
inactive: Potency [1]

COc1cc2ncnc(Nc3ccc(F)c(Cl)c3)c2cc1OCCCN1CCOCC1
inactive: outcome [2] | Potency [1]

Cc1cnc(C(=O)O)c[n+]1[O-]
inactive: outcome [2] | Potency [1]

C[C@@H](O)[C@H]1C(=O)N2C(C(=O)O)=C(S[C@@H]3CN[C@H](C(=O)N(C)C)C3)[C@H](C)[C@H]12
inactive: outcome [2] | Potency [1]

CC(C)(C)c1ccc(C(O)CCCN2CCC(C(O)(c3ccccc3)c3ccccc3)CC2)cc1 (configuration not stated)
inactive: outcome [3] | outcome [4] | outcome [5] | outcome [6] | outcome [2] | outcome [7] | outcome [8] | outcome [9] | outcome [10] | outcome [11] | outcome [12] | outcome [13]
-16.1%: viability change [7]

O=C(O)c1cc(-c2ccccc2)nc2ccccc12
inactive: Potency [1]

O=C(NCCN1CCOCC1)c1ccc(Cl)cc1
inactive: Potency [14] | outcome [5] | outcome [6] | Potency [15] | outcome [16] | outcome [7] | outcome [8] | outcome [11] | outcome [12] | outcome [13] | Potency [1] | Potency [17] | Potency [18]
-1.31%: viability change [7]

C[N+](C)(C)CC(=O)O
8.76%: viability change [7]
inactive: outcome [5] | outcome [6] | Potency [15] | outcome [16] | outcome [7] | outcome [8] | outcome [11] | outcome [12] | outcome [13] | Potency [17] | Potency [18]

CCn1cc(C(=O)O)c(=O)c2ccc(C)nc21
inactive: Potency [19] | outcome [5] | outcome [6] | Potency [15] | outcome [16] | outcome [8] | outcome [11] | outcome [12] | outcome [13] | Potency [1] | Potency [17] | Potency [18]

CCOC(=O)O[C@]1(C(=O)OCCl)CC[C@@H]2[C@H]3CCC4=CC(=O)C=C[C@]4(C)[C@@H]3[C@@H](O)C[C@@]21C
inactive: outcome [2] | Potency [1]

O=C(O)Cc1cccc2ccccc12
inactive: outcome [2] | Potency [1]

CC(C)NCC(O)COc1cccc2[nH]ccc12 (configuration not stated)
inactive: outcome [3] | outcome [4] | outcome [5] | outcome [6] | Potency [15] | outcome [16] | activation [20] -0.25% | outcome [7] | outcome [8] | outcome [9] | outcome [10] | outcome [11] | outcome [12] | outcome [13] | Potency [1] | Potency [17] | Potency [18]
3.18%: viability change [7]
